# Several values for one entry are separate records, joined by “and”; a condition that tells them apart may be missing. Equal values may be shown once. The source holds several records for some structures; these can differ, active in one and inactive in another. Activity calls are given as the source filed them. The calls were made as follows: active = hit-call score of the fitted dose curve at least 0.9, where 1 is the maximum; inactive = score below 0.9.
# Experiment: BSK_SAg_Proliferation: Cell Proliferation Assessment in the BioMAP Diversity Plus: SAg Assay (AID 2283095)
# Conditions: primary human HUVEC with PBMC
# Experimental: BSK_SAg is a cell-based, multiplexed-readout assay that uses umbilical vein endothelium and peripheral blood mononuclear cells, a human vascular primary cell co-culture, with measurements taken at 24 hours after chemical dosing in a 96-well plate.BSK_SAg_Proliferation is an assay component in the BSK_SAg assay. It measures protein content, a form of viability reporter, as detected with absorbance signals by Sulforhodamine staining technology. Data from the assay component BSK_SAg_Proliferation was analyzed into 1 assay endpoint. This assay endpoint, BSK_SAg_Proliferation, was analyzed with bidirectional fitting relative to DMSO as the negative control and baseline of activity. Using a type of viability reporter, measures of total protein for gain or loss-of-signal activity can be used to understand the viability at the cellular-level. Furthermore, this assay endpoint can be referred to as a secondary readout, because this assay has produced multiple assay endpoints where this one serves a viability function. To generalize the intended target to other relatable targets, this assay endpoint is annotated to the cell cycle intended target family, where the subfamily is proliferation.
# The levels of cell surface (or secreted, indicated by the prefix "s") biomarker endpoints were measured by ELISA. Overt cytotoxicity to cells in confluent adherent cultures (all systems other than the BT system) was assessed by measuring total protein levels using sulforhodamine B (SRB) staining in parallel cultures at the time of biomarker measurements, indicated as SRB endpoints. For proliferation assays for adherent cell types, individual cell types are cultured at sub-confluence and relative cell numbers quantified by SRB staining at time points optimized for each system (48 h: 3C and CASM3C systems; 72 h: BT and HDF3CGF systems; 96 h: SAg system). SRB was performed by staining cells with 0.1% SRB after fixation with 10% TCA and reading wells at 560 nm.Viability and proliferation of PBMC (T cells) was quantified by Alamar Blue reduction for the SAg and BT systems. For PBMC viability (referred to as PBMC Cytotoxicity within the assay endpoint names), cells were plated (75,000/well in a 96-well plate) and then chemical samples added for 1 h before addition of activators, SEB and TSST-1 (20 ng/mL final concentration each). Cells were incubated for 90 h. Then, Alamar Blue (20 uL/well) (Invitrogen, Cat DAL1100) was added for 6 h, and the plates were read with a fluorescence microplate reader at 546/580 nm (excitation/emission). For PBMC proliferation, cells were plated and activated as above but incubated for only 16 h prior to addition of Alamar Blue. Plates were read after 6 h.
SMILES,outcome,AC50
CCCCC(CC)COP(=O)(O)OCC(CC)CCCC (stereo not given),inactive,
C=C(C)C(=O)OCCC(F)(F)C(F)(F)C(F)(F)C(F)(F)C(F)(C(F)(F)F)C(F)(F)F,inactive,
CCO[Si](CCC(F)(F)C(F)(F)C(F)(F)C(F)(F)C(F)(F)C(F)(F)F)(OCC)OCC,inactive,
FC(F)(F)C(F)(F)C(F)(F)C(F)(F)C(F)(F)C(F)(F)CC1CO1 (stereo not given),inactive,
C=CC(=O)OCC(F)(F)C(F)(F)C(F)(F)C(F)(F)C(F)(F)C(F)(F)C(F)(F)F,inactive,20 µM (active)
O=C(O)C(F)(F)C(F)(F)F,inactive,
CCc1ccc(C(c2ccc(CC)cc2)C(Cl)Cl)cc1,,8.44 µM (active)
OCC(F)(F)C(F)(F)C(F)(F)C(F)(F)C(F)(F)C(F)(F)F,inactive,
FC(F)(F)C(F)(F)C(F)(F)C(F)(F)C(F)(F)C(F)(F)C(F)(F)C(F)(F)F,inactive,
CCCCOCCOCCOC(=O)CCCCC(=O)OCCOCCOCCCC,inactive,
O=P(O)(O)OCCC(F)(F)C(F)(F)C(F)(F)C(F)(F)C(F)(F)C(F)(F)F,inactive,
Nc1ccc([N+](=O)[O-])cc1O,inactive,
O=C(O)C(F)(F)C(F)(F)C(F)(F)C(F)(F)F,inactive,
O=C(O)C(F)(OC(F)(F)C(F)(OC(F)(F)C(F)(F)C(F)(F)F)C(F)(F)F)C(F)(F)F (stereo not given),inactive,
O=S(=O)(OCC(F)F)C(F)(F)F,inactive,
O=C(O)C(F)(F)C(F)(F)C(F)(F)C(F)(F)C(F)(F)C(F)(F)C(F)(F)C(F)(F)Cl,inactive,54.5 µM (active)
FC(F)(F)C(F)(F)C(F)(F)C(F)(F)C(F)(F)C(F)(F)C(F)(F)I,inactive,
OCC(F)(F)C(F)(F)C(F)(F)F,inactive,
FC(F)(I)C(F)(F)C(F)(F)C(F)(F)I,,54.2 µM (active) and 54.1 µM (active) and 46.5 µM (active)

SMILES,outcome,AC50
CC(C)(C)C(=O)CC(=O)C(F)(F)C(F)(F)C(F)(F)F,inactive,
O=C(O)C(F)(F)C(F)(F)C(F)(F)C(F)(F)C(F)(F)C(F)(F)C(F)(F)C(F)(F)C(F)(F)C(F)(F)C(F)(F)C(F)(F)F,inactive,
FC(F)(F)C(F)(F)C(F)(F)C(F)(F)C(F)(F)C(F)(F)C(F)(F)Br,inactive,
O=C(O)C(F)(F)C(F)(F)C(F)(F)F,inactive,
FC(F)(F)C(F)(F)C(F)(F)C(F)(F)C(F)(F)CCI,inactive,44 µM (active)
FC(F)(F)C(F)(F)CNCC(F)(F)C(F)(F)F,inactive,
C=CC(=O)OCC(F)(F)C(F)(F)C(F)(F)C(F)(F)COC(=O)C=C,,8.2 µM (active) and 8.47 µM (active)
O=C(O)C(F)(F)C(F)(F)C(F)(F)C(F)(F)C(F)(F)C(F)(F)C(F)(F)C(F)(F)C(F)(F)C(F)F,,47.8 µM (active) and 54.6 µM (active)
OCC(F)(F)C(F)(F)C(F)(F)C(F)(F)C(F)(F)C(F)F,inactive,
Oc1ccc(Nc2ccccc2)cc1,,3.84 µM (active)
OCCCC(F)(F)C(F)(F)C(F)(F)F,inactive,
CCc1c(Br)c(Br)c(Br)c(Br)c1Br,inactive,
O=S(=O)(OCCOC(F)(F)F)C(F)(F)F,inactive,
O=C(CC(=O)C(F)(F)C(F)(F)F)C(F)(F)F,inactive,
CC(=O)Nc1ccc(N=Nc2cc(C)ccc2O)cc1,,11 µM (active)
Cc1ccc(S(=O)(=O)OCC(F)(F)C(F)(F)C(F)(F)C(F)(F)C(F)(F)C(F)F)cc1,inactive,
FC(F)(F)C(F)(F)C(F)(F)N(C(F)(F)C(F)(F)C(F)(F)F)C(F)(F)C(F)(F)C(F)(F)F,inactive,
CCCCNc1ccccc1,inactive,

# Source: PubChem BioAssay (EPA / NIEHS)
